According to PubChem BioAssay (NCI):
About 83,000 compounds went through this panel and 20% of them were active in at least one assay; those are over-represented in the sample as a whole.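 Method: cells in 96-well plates; compound added at one concentration; 48 h incubation; percent growth measured; values under 10 scored active.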 Activity calls are given as the source filed them.

What was measured:
Assay in all cases: NCI-60 one-dose screen, 48 h (100 = growth as untreated, 0 = no growth, -100 = all killed)
Conditions in all cases: 10 µM unless noted
NCI-H23 lung = tested on: NCI-H23 lung
NCI-H226 lung = tested on: NCI-H226 lung
NCI-H322M lung = tested on: NCI-H322M lung
HOP-62 NSCLC = tested on: HOP-62 NSCLC
NCI-H460 lung = tested on: NCI-H460 lung
HOP-92 NSCLC = tested on: HOP-92 NSCLC
NCI-H522 lung = tested on: NCI-H522 lung
A549/ATCC NSCLC = tested on: A549/ATCC NSCLC
786-0 renal = tested on: 786-0 renal
COLO 205 colon = tested on: COLO 205 colon
DU-145 prostate = tested on: DU-145 prostate
K-562 leukemia = tested on: K-562 leukemia
MALME-3M melanoma = tested on: MALME-3M melanoma
MDA-MB-231 breast = tested on: MDA-MB-231 breast
RXF 393 renal = tested on: RXF 393 renal
SF-268 CNS = tested on: SF-268 CNS
SF-295 CNS = tested on: SF-295 CNS
SF-539 CNS = tested on: SF-539 CNS
UACC-257 melanoma = tested on: UACC-257 melanoma
M14 melanoma = tested on: M14 melanoma

SMILES	growth (NCI-H23 lung)	growth (NCI-H226 lung)	growth (NCI-H322M lung)	growth (HOP-62 NSCLC)	growth (NCI-H460 lung)	growth (HOP-92 NSCLC)	growth (NCI-H522 lung)	growth (A549/ATCC NSCLC)	growth (786-0 renal)	growth (COLO 205 colon)	growth (DU-145 prostate)	growth (K-562 leukemia)	growth (MALME-3M melanoma)	growth (MDA-MB-231 breast)	growth (RXF 393 renal)	growth (SF-268 CNS)	growth (SF-295 CNS)	growth (SF-539 CNS)	growth (UACC-257 melanoma)	growth (M14 melanoma)
COC(=O)c1nc(-c2ccccc2)oc1S(=O)(=O)N1CCN(c2cccc(Cl)c2)CC1	97.4% (inactive)	93.9% (inactive)	86.7% (inactive)	83% (inactive)	82.2% (inactive)	48.2% (inactive)	53.9% (inactive)	88.7% (inactive)	57% (inactive)	82.5% (inactive)	92.7% (inactive)	38.8% (inactive)	100% (inactive)	73.5% (inactive)	84% (inactive)	80.7% (inactive)	90.8% (inactive)	105% (inactive)	80.2% (inactive)	86.9% (inactive)
CN1CCN(Cc2ccc(NC(=O)c3cncc(C#Cc4cnc(N)c5cnccc45)c3)cc2C(F)(F)F)CC1	4.51% (active)	-28.4% (active)	13% (inactive)	-23.7% (active)	-9.5% (active)	-58.6% (active)	10.8% (inactive)	20% (inactive)	23.1% (inactive)	-20.2% (active)	10% (inactive)	1.52% (active)	-75.6% (active)	-61.2% (active)	-48.3% (active)	16.5% (inactive)	8.91% (active)	-73.8% (active)	-1.75% (active)	-41.6% (active)
COc1ccc(CN2CCc3c(Sc4ccccc4)nc(N)nc3C2=O)c(OC)c1	49% (inactive)	67.6% (inactive)	67.9% (inactive)	86.2% (inactive)	64.6% (inactive)	-11.4% (active)	21.3% (inactive)	60.5% (inactive)	62.4% (inactive)	80.2% (inactive)	77.4% (inactive)	48.3% (inactive)	38.9% (inactive)	69% (inactive)	44.4% (inactive)	67.3% (inactive)	69.6% (inactive)	66.5% (inactive)	50.5% (inactive)	61.7% (inactive)
COc1ccc(C(=O)N2NC(=O)/C(=C/c3ccc(Br)cc3)N=C2c2ccccc2)cc1	93.8% (inactive)	95.1% (inactive)	90.6% (inactive)	46.6% (inactive)	96.9% (inactive)	64.4% (inactive)	85.3% (inactive)	87.6% (inactive)	90.4% (inactive)	105% (inactive)	102% (inactive)	81.8% (inactive)	90.3% (inactive)	83.3% (inactive)	99.9% (inactive)	89.8% (inactive)	92.7% (inactive)	76.8% (inactive)	95.5% (inactive)	79.2% (inactive)
C=C1CCC2C(C)(CO)C(O)CCC2(C)C1C/C=C1/C(=O)OCC1Oc1ccccc1C (stereo not given)	94% (inactive)	80% (inactive)	98.6% (inactive)	101% (inactive)	104% (inactive)	118% (inactive)	23.8% (inactive)	89.1% (inactive)	98% (inactive)	105% (inactive)	82.8% (inactive)	30.6% (inactive)	109% (inactive)	109% (inactive)	109% (inactive)	102% (inactive)	97.6% (inactive)	81.1% (inactive)	83.5% (inactive)	67.1% (inactive)
C=C1CCC2C(C)(CO)C(O)CCC2(C)C1CC(NCc1ccccc1)C1=CCOC1=O (stereo not given)	98.9% (inactive)	100% (inactive)	103% (inactive)	107% (inactive)	102% (inactive)	99.8% (inactive)	89.9% (inactive)	99.9% (inactive)	96.3% (inactive)	103% (inactive)	104% (inactive)	101% (inactive)	100% (inactive)	99.6% (inactive)	103% (inactive)	86.5% (inactive)	111% (inactive)	101% (inactive)	102% (inactive)	97.3% (inactive)
COC(=O)c1cc2cc(-c3ccc(OC)cc3)cnc2[nH]1	36.8% (inactive)	45.1% (inactive)	50.4% (inactive)	50.3% (inactive)	6.52% (active)	0.19% (active)	-52.2% (active)	24.9% (inactive)	37.1% (inactive)	0.277% (active)	18.1% (inactive)	8.43% (active)	56.3% (inactive)	57.1% (inactive)	-36.4% (active)	45.5% (inactive)	0.983% (active)	-27.2% (active)	51.3% (inactive)	14.3% (inactive)
CCCCN(CCCC)C(=N)c1ccnc2ccccc12	108% (inactive)	116% (inactive)	110% (inactive)	119% (inactive)	108% (inactive)	96.4% (inactive)	102% (inactive)	96.7% (inactive)	115% (inactive)	125% (inactive)	117% (inactive)	110% (inactive)	98.8% (inactive)	119% (inactive)	127% (inactive)	103% (inactive)	93.8% (inactive)	113% (inactive)	66.2% (inactive)	110% (inactive)
CCN(CC)c1ccc(CNc2ccnc3ccccc23)cc1	28.8% (inactive)	58.6% (inactive)	70.6% (inactive)	66% (inactive)	55.2% (inactive)	-6.79% (active)	56.2% (inactive)	58.9% (inactive)	72.5% (inactive)	25.6% (inactive)	70% (inactive)	9.95% (active)	49.5% (inactive)	70.2% (inactive)	71.7% (inactive)	82.3% (inactive)	51.4% (inactive)	69.7% (inactive)	36.2% (inactive)	56.2% (inactive)
COc1ccc(-c2nc(-c3nc4cc(C)c(C)cc4[nH]3)cc3c2[nH]c2ccccc23)cc1	60.1% (inactive)	95.8% (inactive)	84% (inactive)	58.4% (inactive)	42.2% (inactive)	52.3% (inactive)	72.5% (inactive)	43.2% (inactive)	6.87% (active)	41.9% (inactive)	84.7% (inactive)	11.4% (inactive)	73.1% (inactive)	-49.5% (active)	-63.8% (active)	80.5% (inactive)	25.4% (inactive)	5.88% (active)	89.1% (inactive)	70.2% (inactive)
COc1ccc(OC)c(/C=C2\Oc3cc(OCCCN4CCCC4)ccc3C2=O)c1	80.6% (inactive)	88.7% (inactive)	88.9% (inactive)	95.6% (inactive)	61.3% (inactive)	77.6% (inactive)	89.6% (inactive)	81.2% (inactive)	84.2% (inactive)	85.6% (inactive)	79.6% (inactive)	-5.23% (active)	104% (inactive)	68.8% (inactive)	73.4% (inactive)	79.8% (inactive)	97.4% (inactive)	46% (inactive)	40.5% (inactive)	-2.52% (active)
CC(C)CSc1nc(NN)c(C#N)c(-c2ccccc2)n1	99.7% (inactive)	89.1% (inactive)	89.5% (inactive)	94.1% (inactive)	97.4% (inactive)	108% (inactive)	88.2% (inactive)	105% (inactive)	98.4% (inactive)	111% (inactive)	103% (inactive)	94.5% (inactive)	118% (inactive)	107% (inactive)	90.1% (inactive)	84.6% (inactive)	88.1% (inactive)	94.5% (inactive)	110% (inactive)	107% (inactive)
COc1ccc(Nc2nn3c(-c4ccccc4)cc(-c4ccccc4)nc3c2C(N)=O)c(OC)c1	33.5% (inactive)	46.4% (inactive)	61.4% (inactive)	47.3% (inactive)	20.3% (inactive)	70.9% (inactive)	34.8% (inactive)	24% (inactive)	67.6% (inactive)	53.2% (inactive)	38.2% (inactive)	58.1% (inactive)	44.7% (inactive)	29.3% (inactive)	84.7% (inactive)	53.4% (inactive)	37.5% (inactive)	13.4% (inactive)	62.4% (inactive)	51.3% (inactive)
C=C1C(=O)O[C@@H]2[C@@H]3O[C@@](C)(CC/C=C(\C)CCC[C@@H]2C)[C@H](O)C[C@@H]13	81.6% (inactive)	65.7% (inactive)	97.3% (inactive)	81.2% (inactive)	89.8% (inactive)	1.79% (active)	-16.5% (active)	95.3% (inactive)	79.1% (inactive)	47.1% (inactive)	50.1% (inactive)	18.6% (inactive)	55.2% (inactive)	68.2% (inactive)	27% (inactive)	67.9% (inactive)	81.8% (inactive)	58.3% (inactive)	67.9% (inactive)	-1.2% (active)
